# Test results: PubChem BioAssay (EPA / NIEHS)
# The source made the active and inactive calls. How the source made its calls: active means hit-call score of the fitted dose curve at least 0.9, where 1 is the maximum; inactive means score below 0.9.
# Key:
# Conditions in all cases: mRNA level, 48 h; actives raise or lower the signal
# [1] = read-out: JUN Transcription Factor, JUN (gene 3725); test: LTEA_HepaRG_JUN: Life Technologies and Expression Analysis (LTEA) Assay for JUN Transcription Factor using HepaRG (AID 2283513)
# How it was run: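 Human HepaRG liver cells receive test chemicals in 0.5% DMSO for 48 h across an eight-point range topping at 100 uM. Expression changes in JUN are scored in both directions against the DMSO vehicle.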
# [2] = read-out: Lipase C (LIPC), LIPC (gene 3990); test: LTEA_HepaRG_LIPC: Life Technologies and Expression Analysis (LTEA) Assay for Lipase C (LIPC) using HepaRG (AID 2283514)
# How it was run: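 HepaRG cells, 48 h after plating, treated in duplicate for 48 h in serum-free induction medium over 8 half-log concentrations from 100 uM, 0.5% DMSO. LIPC mRNA by TaqMan qRT-PCR normalized to ACTB/GAPDH/POLR2A; bidirectional fit versus DMSO.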
# [3] = read-out: Lipoprotein lipase (LPL), LPL (gene 4023); test: LTEA_HepaRG_LPL: Life Technologies and Expression Analysis (LTEA) Assay for Lipoprotein lipase (LPL) using HepaRG (AID 2283515)
# How it was run: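 Differentiated HepaRG cells, plated 48 h, then exposed 48 h in serum-free induction medium to 8 concentrations (top 100 uM, half-log steps) in 0.5% DMSO, duplicate. LPL mRNA measured by qRT-PCR, normalized to ACTB, GAPDH and POLR2A.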
# [4] = read-out: MicroRNA 122 (MIR122), gene 406906; test: LTEA_HepaRG_MIR122: Life Technologies and Expression Analysis (LTEA) Assay for MicroRNA 122 (MIR122) using HepaRG (AID 2283516); further: the transcript read is the microRNA miR-122
# How it was run: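 HepaRG, 48 h exposure, 8-pt half-log from 100 uM, 0.5% DMSO; TaqMan qRT-PCR; bidirectional fit vs DMSO.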
# [5] = read-out: matrix metalloproteinase-10 (MMP10), MMP10 (gene 4319); test: LTEA_HepaRG_MMP10: Life Technologies and Expression Analysis (LTEA) Assay for matrix metalloproteinase-10 (MMP10) using HepaRG (AID 2283517)
# How it was run: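 Differentiated HepaRG cells in serum-free induction medium exposed 48 h in duplicate to 8-point half-log series up to 100 uM in 0.5% DMSO. mRNA quantified by qRT-PCR, normalised to ACTB, GAPDH, POLR2A; bidirectional fit versus DMSO.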
# [6] = read-out: MYC, MYC (gene 4609); test: LTEA_HepaRG_MYC: Life Technologies and Expression Analysis (LTEA) Assay for MYC using HepaRG (AID 2283518)
# How it was run: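 HepaRG, ~100,000 cells/well, collagen I; 48 h plating; serum-free induction medium; 48 h dosing, duplicate, 100 uM top, half-log, 0.5% DMSO; total RNA → qRT-PCR MYC; gain/loss fit vs DMSO.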
# [7] = read-out: matrix metalloproteinase-3 (MMP3), MMP3 (gene 4314); test: LTEA_HepaRG_MMP3: Life Technologies and Expression Analysis (LTEA) Assay for matrix metalloproteinase-3 (MMP3) using HepaRG (AID 2283519)
# How it was run: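 HepaRG cells (~100,000/well) in serum-free induction medium were dosed in duplicate for 48 h with an 8-point half-log series from 100 uM, 0.5% DMSO. MMP3 mRNA was quantified by Fluidigm TaqMan qRT-PCR, normalized to three housekeeping genes.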
# [8] = read-out: Paternally Expressed 10 (PEG10), PEG10 (gene 23089); test: LTEA_HepaRG_PEG10: Life Technologies and Expression Analysis (LTEA) Assay for Paternally Expressed 10 (PEG10) using HepaRG (AID 2283520);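 on AC50: PEG10 transcript by qRT-PCR normalised to ACTB GAPDH and POLR2A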
# How it was run: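 Chemicals tested on HepaRG cells for 48 h, highest concentration 100 uM. PEG10 expression assessed by qRT-PCR relative to DMSO control.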
# [9] = read-out: Nuclear factor NF-kappa-B p105 subunit (Homo sapiens) (UniProt P19838); test: LTEA_HepaRG_NFKB1: Life Technologies and Expression Analysis (LTEA) Assay for Nuclear Factor Kappa B Subunit 1 (NFKB1) using HepaRG (AID 2283521);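 further: TaqMan qRT-PCR transcript normalised to ACTB GAPDH and POLR2A housekeeping genes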
# How it was run: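 Differentiated human HepaRG cells in serum-free induction medium with 0.5% DMSO were exposed for 48 h to eight half-log concentrations, top 100 uM, in duplicate. NFKB1 mRNA measured by Fluidigm TaqMan qRT-PCR, normalised to ACTB, GAPDH and POLR2A; bidirectional fit versus DMSO.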
# [10] = read-out: Protein phosphatase 2A (PPP2R4), PTPA (gene 5524); test: LTEA_HepaRG_PPP2R4: Life Technologies and Expression Analysis (LTEA) Assay for Protein phosphatase 2A (PPP2R4) using HepaRG (AID 2283522)
# How it was run: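 Gene-expression endpoint in HepaRG hepatic cells: 48 h treatment across eight half-log concentrations up to 100 uM in 0.5% DMSO. PPP2R4 mRNA by qRT-PCR, normalized to three endogenous control genes.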
# Nuclear factor NF-kappa-B p105 subunit (Homo sapiens), sequence (P19838 whole entry, looked up): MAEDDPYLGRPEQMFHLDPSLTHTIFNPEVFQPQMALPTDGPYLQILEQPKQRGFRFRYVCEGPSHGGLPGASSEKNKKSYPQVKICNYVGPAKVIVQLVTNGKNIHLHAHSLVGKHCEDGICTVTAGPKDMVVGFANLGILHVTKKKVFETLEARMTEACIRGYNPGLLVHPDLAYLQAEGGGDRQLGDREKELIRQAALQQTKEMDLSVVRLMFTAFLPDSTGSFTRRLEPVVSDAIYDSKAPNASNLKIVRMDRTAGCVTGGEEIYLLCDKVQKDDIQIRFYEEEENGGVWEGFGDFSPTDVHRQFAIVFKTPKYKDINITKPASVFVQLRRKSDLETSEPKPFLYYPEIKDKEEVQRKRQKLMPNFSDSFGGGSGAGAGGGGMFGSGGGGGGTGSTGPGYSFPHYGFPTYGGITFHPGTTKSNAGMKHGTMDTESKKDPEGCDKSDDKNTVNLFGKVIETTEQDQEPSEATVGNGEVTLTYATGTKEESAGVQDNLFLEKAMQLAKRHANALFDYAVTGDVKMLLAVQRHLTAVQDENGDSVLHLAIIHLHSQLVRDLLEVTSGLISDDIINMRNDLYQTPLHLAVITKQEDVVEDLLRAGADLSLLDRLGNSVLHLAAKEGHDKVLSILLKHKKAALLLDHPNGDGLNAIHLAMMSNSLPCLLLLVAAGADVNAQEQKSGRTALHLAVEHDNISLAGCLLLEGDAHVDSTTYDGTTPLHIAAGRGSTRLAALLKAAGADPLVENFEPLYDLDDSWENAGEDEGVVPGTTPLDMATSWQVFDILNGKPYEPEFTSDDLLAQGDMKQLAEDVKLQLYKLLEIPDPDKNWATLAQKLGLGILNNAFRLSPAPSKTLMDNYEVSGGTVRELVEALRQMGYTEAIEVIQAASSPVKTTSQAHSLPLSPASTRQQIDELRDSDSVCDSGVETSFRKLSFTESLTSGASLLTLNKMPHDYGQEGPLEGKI
smiles,measurement,setting,value
COc1cc2c(c(OC)c1OC)-c1ccc(OC)c(=O)cc1[C@@H](NC(C)=O)CC2,outcome,[1],inactive
same,AC50,[2],0.301 µM (active)
same,AC50,[3],0.096 µM (active)
same,AC50,[4],0.113 µM (active)
same,AC50,[5],0.0147 µM (active)
same,AC50,[6],0.144 µM (active)
same,AC50,[7],0.152 µM (active)
same,AC50,[8],0.112 µM (active)
same,outcome,[9],inactive
same,outcome,[10],inactive
Nc1ccn([C@@H]2O[C@H](CO)[C@@H](O)[C@@H]2O)c(=O)n1,outcome,[1],inactive
same,outcome,[2],inactive
same,outcome,[3],inactive
same,outcome,[4],inactive
same,outcome,[5],inactive
same,outcome,[6],inactive
same,outcome,[7],inactive
same,outcome,[10],inactive
O=S1(=O)CCCO1,outcome,[1],inactive
same,outcome,[2],inactive
same,outcome,[3],inactive
same,outcome,[4],inactive
same,outcome,[5],inactive
same,outcome,[6],inactive
same,outcome,[7],inactive
same,outcome,[10],inactive
O=C(O)c1cccc(C[C@@H]2COc3ccc(OCc4nc5cc(F)ccc5s4)cc3[C@@H]2O)c1,outcome,[1],inactive
same,outcome,[2],inactive
same,outcome,[3],inactive
same,outcome,[4],inactive
same,outcome,[5],inactive
same,outcome,[6],inactive
same,outcome,[7],inactive
same,outcome,[9],inactive
same,outcome,[10],inactive
Cc1ccc(S(=O)(=O)NC(=O)NN2CCCCCC2)cc1,outcome,[1],inactive
same,outcome,[2],inactive
same,outcome,[3],inactive
same,outcome,[4],inactive
same,outcome,[6],inactive
same,outcome,[7],inactive
same,outcome,[8],inactive
same,outcome,[9],inactive
same,outcome,[10],inactive
CC1(C)C(=O)N(Cl)C(=O)N1Cl,outcome,[1],inactive
same,outcome,[2],inactive
same,outcome,[3],inactive
same,outcome,[4],inactive
same,outcome,[5],inactive
same,outcome,[6],inactive
same,outcome,[7],inactive
same,outcome,[8],inactive
same,outcome,[10],inactive
O=S(=O)(O)c1ccc(N=Nc2c(O)ccc3cc(S(=O)(=O)O)ccc23)cc1,outcome,[1],inactive
same,outcome,[2],inactive
same,outcome,[3],inactive
same,outcome,[4],inactive
same,outcome,[5],inactive
same,outcome,[6],inactive
same,outcome,[7],inactive
same,outcome,[9],inactive
same,outcome,[10],inactive
CCOC(N)=O,outcome,[1],inactive
same,outcome,[2],inactive
same,outcome,[3],inactive
same,outcome,[4],inactive
same,outcome,[5],inactive
same,outcome,[6],inactive
same,outcome,[7],inactive
same,outcome,[10],inactive
CCCC(CCC)C(=O)O,outcome,[1],inactive
same,outcome,[2],inactive
same,outcome,[3],inactive
same,outcome,[4],inactive
same,outcome,[5],inactive
same,outcome,[6],inactive
same,outcome,[7],inactive
same,outcome,[9],inactive
same,outcome,[10],inactive
Cc1ncc([C@@H](CCCCCCc2ccc3c(n2)NCCC3)CC(=O)O)cn1,outcome,[1],inactive
same,outcome,[2],inactive
same,AC50,[3],0.382 µM (active)
same,outcome,[4],inactive
same,outcome,[5],inactive
same,outcome,[6],inactive
same,AC50,[7],0.145 µM (active)
same,outcome,[10],inactive
CCCCCCCC/C=C\CCCCCCCC(=O)OC[C@@H](O)[C@H]1OC[C@H](O)[C@H]1O,outcome,[1],inactive
same,outcome,[2],inactive
same,outcome,[3],inactive
same,outcome,[4],inactive
same,outcome,[5],inactive
same,outcome,[6],inactive
same,outcome,[7],inactive
same,outcome,[9],inactive
same,outcome,[10],inactive
CC(C)c1nnc2ccc(-c3ocnc3-c3cc(F)ccc3F)cn12,outcome,[1],inactive
same,AC50,[2],83.4 µM (active)
same,outcome,[3],inactive
same,AC50,[4],50 µM (active)
same,outcome,[5],inactive
same,outcome,[6],inactive
same,AC50,[7],7.09 µM (active)
same,outcome,[10],inactive
CCc1ccc(O)c(C(C)(C)C)c1,outcome,[1],inactive
same,outcome,[2],inactive
same,outcome,[3],inactive
same,outcome,[4],inactive
same,outcome,[5],inactive
same,outcome,[6],inactive
same,outcome,[7],inactive
same,outcome,[9],inactive
same,outcome,[10],inactive
O=C(O)c1ccc2c(c1)nc(C(=O)NC1CCN(C3CC3)CC1)n2Cc1cc(-c2ccc(Cl)s2)on1,outcome,[1],inactive
same,outcome,[2],inactive
same,outcome,[3],inactive
same,outcome,[4],inactive
same,outcome,[6],inactive
same,outcome,[7],inactive
same,outcome,[8],inactive
same,outcome,[9],inactive
same,outcome,[10],inactive
CNC(C)=O,outcome,[1],inactive
same,outcome,[2],inactive
same,outcome,[3],inactive
same,outcome,[4],inactive
same,outcome,[5],inactive
same,outcome,[6],inactive
same,outcome,[7],inactive
same,outcome,[10],inactive
NC(=O)N1c2ccccc2C=Cc2ccccc21,outcome,[1],inactive
same,outcome,[2],inactive
same,outcome,[3],inactive
same,outcome,[4],inactive
same,outcome,[5],inactive
same,outcome,[6],inactive
same,outcome,[7],inactive
same,outcome,[8],inactive
same,outcome,[9],inactive
same,outcome,[10],inactive
C=CCc1cc(S(=O)(=O)c2ccc(O)c(CC=C)c2)ccc1O,outcome,[1],inactive
same,AC50,[2],84.9 µM (active)
same,AC50,[3],93.4 µM (active)
same,AC50,[4],82 µM (active)
same,AC50,[5],93.2 µM (active)
same,AC50,[6],90 µM (active)
same,AC50,[7],92.2 µM (active)
same,outcome,[9],inactive
same,outcome,[10],inactive
C[C@@H](Oc1ccc(CNC(=O)c2cccnc2Oc2ccc3c(c2)OCO3)c(F)c1)C(=O)O,outcome,[1],inactive
same,outcome,[2],inactive
same,outcome,[3],inactive
same,outcome,[4],inactive
same,outcome,[5],inactive
same,outcome,[6],inactive
same,outcome,[9],inactive
same,outcome,[10],inactive
CC(C)CCCCCCOC(=O)C1CCCCC1C(=O)OCCCCCCC(C)C (configuration not stated),outcome,[1],inactive
same,outcome,[2],inactive
same,AC50,[3],9.92 µM (active)
same,outcome,[4],inactive
same,outcome,[6],inactive
same,outcome,[7],inactive
same,outcome,[8],inactive
same,outcome,[9],inactive
same,outcome,[10],inactive
NC(=O)NN=Cc1ccc([N+](=O)[O-])o1,AC50,[1],11.6 µM (active)
same,AC50,[2],0.233 µM (active)
same,outcome,[3],inactive
same,outcome,[4],inactive
same,AC50,[5],9.92 µM (active)
same,AC50,[6],0.151 µM (active)
same,AC50,[7],0.256 µM (active)
same,outcome,[9],inactive
same,outcome,[10],inactive
O=C(O)c1cccc(C(=O)O)c1,outcome,[1],inactive
same,outcome,[2],inactive
same,outcome,[3],inactive
same,outcome,[4],inactive
same,outcome,[5],inactive
same,outcome,[6],inactive
same,outcome,[7],inactive
same,outcome,[8],inactive
same,outcome,[10],inactive
CCCc1ccccc1,outcome,[1],inactive
same,outcome,[2],inactive
same,outcome,[3],inactive
same,outcome,[4],inactive
same,outcome,[5],inactive
same,outcome,[6],inactive
same,outcome,[7],inactive
same,outcome,[10],inactive
